# Sampled rows, rich in hits. Any-hit rate of the full collection: about 8%.
# KB-3-1 tox: KB-3-1 parental cell cytotoxicity | KB-3-1 viability, CellTiter-Glo ATP luminescence, 72 h | Potency, µM (series often up to 46.1 µM), most hits filed as cytotoxic | 400,000 tested, 1.4% active; also: % is scaled to controls: 0 for no effect and ±100 for the full control effect; nearly all actives have a fitted effect of over 60% in size
#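 Cytotoxicity measured as CellTiter-Glo luminescence after 72 h at 37 C. Compound titrations were pinned onto drug-naive KB-3-1 parental adenocarcinoma cells grown in DMEM with 10% FBS, and normalized data fitted to concentration-response curves.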
# SW480 rereplic: DNA re-replication induction in SW480 cells | Potency, µM (top dose mostly 46.1 µM), inactives show top-dose re-replication activation, most hits filed as activators | SW480 DNA re-replication, Hoechst DNA content imaging, 48 h | AID 624297 | 340,000 tested, 1.8% active; also: % of control where 0% means no effect; nearly all actives have a fitted effect of over 55% in size
#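 Image-based DNA-content assay: after two days of treatment, nuclei were labelled with the DNA dye Hoechst and imaged, and hits were compounds raising the count of nuclei showing high fluorescence intensity.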
# KB-V1 cytotox: kills drug-selected multidrug resistant KB-V1 cells; KB-V1 MDR cells viability, CellTiter-Glo, 72 h; Potency, µM (top dose mostly 46.1 µM), actives largely listed as cytotoxic; 400,000 tested, 3.4% active; AID 1347076; also: % is scaled to controls: 0 for no effect and ±100 for the full control effect; nearly all actives have a fitted effect of over 60% in size
#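 Cytotoxicity toward P-gp-expressing KB-V1 cells was determined as loss of CellTiter-Glo luminescence after 72 h at 37 degrees C. Compounds were tested in quantitative HTS format across a concentration range, with curves fitted to normalized data.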
# MCF10A rerep: induces DNA re-replication in MCF 10a normal breast cells. 350,000 tested, 2.9% active. AID 624296. MCF 10A DNA re-replication, Hoechst nuclear intensity, 48 h. Potency, µM (doses to about 46.1 µM), inactives show at the highest dose activity, positive = re-replication, usual class: activators; also: % of control where 0% means no effect; nearly all actives have a fitted effect of over 50% in size
# HT1080 IDH1KD tx: toxicity to HT-1080 IDH1 knockdown cells (counter line); Potency, µM (highest dose often 46.1 µM), without a hit: top-dose activity, negative = toxicity, hits mostly cytotoxic; AID 686971; HT-1080 IDH1 knockdown viability, ATP luminescence, 48 h; 360,000 tested, 2% active;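 also: 0% = DMSO wells and -100% = cell-free medium wells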
#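 IDH1KD HT-1080 cells, 750/well, RPMI + 5% FBS; compound pinned after 2 h settling; 48 h, 37 °C; CellTiter-Glo luminescence; % activity normalised to DMSO and no-cell wells; curves fitted, classed by r2 and efficacy.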
# HT1080-NT tox: kills 2HG-producing HT-1080-NT fibrosarcoma cells; HT-1080-NT fibrosarcoma viability, CellTiter-Glo ATP luminescence, 48 h; 360,000 tested, 1.6% active; Potency, µM (highest dose often 46.1 µM), inactives show top-dose activity, negative = less viability, hits mostly cytotoxic;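 also: NT is the 2HG producing partner of a matched IDH1 knockdown line; 0% = DMSO-treated cells and -100% = media-only wells without cells; nearly all actives have a fitted effect of over 55% in size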
#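 Toxicity toward the 2HG-producing NT line was scored as %Activity, normalised to DMSO and no-cell wells, from CellTiter-Glo luminescence after 48 hours' treatment.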
# * marks the source's active call; other numbers are inactive results; i = inactive; u = inconclusive; x = no result given; [ ] = remark or other dose. Calls follow the shape of the dose curve; as a rule, active = well fitted curve in the direction sought with a large enough effect; inconclusive = small, poorly fitted or top-dose-only effect, or another doubt; inactive = no such curve, though single readings can be large; an effect the other way counts as inactive or inconclusive. Potency is read from the fitted curve at half-maximal effect.
SMILES,KB-3-1 tox,SW480 rereplic,KB-V1 cytotox,MCF10A rerep,HT1080 IDH1KD tx,HT1080-NT tox
Cc1ccc(-n2nnnc2SCC(=O)Nc2sccc2C#N)cc1,i,u,18µM*,-39%,-10%,-6%
Cc1ccc(S(=O)(=O)N2CCCC(c3nc(-c4ccc(C)o4)no3)C2)cc1 (stereo not given),i,4%,i,2%,-2%,-19%
Clc1ccc(Cn2cc(/C=N/n3cnnc3)c3ccccc32)c(Cl)c1,u,u,i,u,u,u
CCCCCCCCCCCCCCCC[n+]1ccc(/C=C/c2c(C)[nH]c3ccccc23)cc1,1.3µM*,x,i,x,x,x
N#CCC(=O)Nc1ccc(C(=O)OCC(=O)NCCCc2ccccc2)cc1,i,-7%,i,-11%,15%,3%
COC(=O)c1scc(-c2ccc(C)cc2)c1S(=O)(=O)N1CCN(c2ccc(OC)cc2)CC1,i,x,i,x,x,x
O=C(CCCOc1ccccc1)NC1CCCc2ccccc21 (stereo not given),i,4%,18µM*,16%,-3%,0%
COC(=O)c1sc(N2C(=O)C(O)=C(C(=O)c3ccc(C)o3)C2c2cccs2)nc1C (stereo not given),i,u,u,18µM*,-2%,-2%
CCn1c(C)cc(C(=O)CSc2nnc(-c3ccco3)o2)c1C,i,6.5µM*,u,21%,-5%,-9%
COc1ccc(Nc2nc(N)c([N+](=O)[O-])c(NC3CCCCC3)n2)cc1,i,u,u,16µM*,u,16µM*
Cc1cccc(NS(=O)(=O)c2ccc3c(c2)CC(C)N3C(=O)C2CCC2)c1C (stereo not given),23µM*,x,u,x,x,x
CC1(C)CC(=O)/C(=C(\O)c2ccccc2)C(=NCCc2ccccc2)C1,i,0%,5.8µM*,u,-6%,4%
CCN(C(=O)CSc1nc(-c2ccccc2)no1)c1cccc(C)c1,6.5µM*,x,i,x,x,x
CCc1cccc(C)c1NC(=O)c1cc(S(=O)(=O)N(C)Cc2ccccc2)ccc1F,i,x,u,x,x,x
CN(C)c1ccc(C(CNC(=O)c2ccccc2Cl)N2CCCC2)cc1 (stereo not given),i,x,i,x,x,x
CC(C)(C)OC(=O)N1CCC(c2c(C(=O)NCCN3CCc4ccccc4C3)cnn2-c2ccc(F)cc2)CC1,i,x,i,x,x,x
O=C(c1ccccc1OCc1ccccc1Br)N1CCN(c2ncccn2)CC1,u,u,6.5µM*,u,u,u
O=C(NCCCc1nc2ccccc2n1Cc1ccccc1F)c1ccco1,i,x,i,x,x,x
CC(=O)O[C@H]1[C@@H](O)[C@H](O)[C@H](Oc2c(O)c(C)c3c4c2[C@@H](C)CC[C@@H]4[C@@H](C)C[C@H]3C=C(C)C)O[C@H]1C,u,-13%,26µM*,u,u,u
Cc1cc2ccccc2c[n+]1C,u,x,i,x,x,x
CC(C)(C)n1nnnc1C(c1cccnc1)N1CCN(c2cccc(C(F)(F)F)c2)CC1 (stereo not given),i,-1%,u,6%,-8%,0%
C[N+]1(CC(=O)c2ccc(Br)cc2)CCOCC1,i,x,i,x,x,x
CCNC(=S)N/N=C(\C)c1cc2ccccc2o1,i,-2%,i,-4%,9%,10%
CCc1nnc(NC(=O)C2CCCN(c3nc4ccccc4s3)C2)s1 (stereo not given),i,2%,15µM*,3%,-2%,7%
